Compound activity (PubChem)
In the library only some 3.1% were active in any assay of this set; here they are far more common.
12-hLO inh – qHTS Assay for Inhibitors of 12-hLO (12-human lipoxygenase). Potency, µM (titrated, usually from 57.1 µM), for inactives: at the top dose activity change, negative = inhibition, hits mostly inhibitors. purified 12-hLO, xylenol orange hydroperoxide absorbance. AID 1452, 2008. Polyunsaturated fatty acid lipoxygenase ALOX12 (Homo sapiens), P18054. 0.12% of 150,000 active; note: potency is the fitted concentration of half-maximal effect; nearly all actives have a fitted effect of over 55% in size
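Purified human 12hLO (150 nM), preincubated 15 min with compound, then 40 uM arachidonic acid for 30 min, room temperature, Hepes pH 7.0 with 0.01% Triton X-100. Hydroperoxide detected by ferrous iron/xylenol orange; 573/405 nm absorbance ratio gives reaction progress.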
PNC assembly inh – High Content Assay for Compounds that inhibit the Assembly of the Perinucleolar Compartment. activity change (PNC), negative = inhibition, % at 10 µM. AID 2417, 2010. PC3M PTB-GFP, PNC prevalence imaging, 16 h; active compounds read low. 3.1% of 140,000 active;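 active = readout at or below -70, meaning at least 70% loss of cells showing the perinucleolar compartment, a nuclear body marking cancer cells; inconclusive = readout between -30 and a set limit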;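 note: plate controls were DMSO wells for no effect and camptothecin positive control wells for full effect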
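PC3M cells stably expressing PTB-GFP, 750–1000 cells/well, treated 16 h at 37 °C with compound (23 nl of library stock), in duplicate. After paraformaldehyde fixation and Hoechst stain, imaged at 20x; PNC prevalence scored by image analysis.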
15-hLO-2 inh – qHTS Assay for Inhibitors of 15-hLO-2 (15-human lipoxygenase 2) | Polyunsaturated fatty acid lipoxygenase ALOX15B (Homo sapiens), O15296 | purified 15hLO-2, xylenol orange hydroperoxide absorbance | Potency, µM (titrated, usually from 57.1 µM), for inactives: top-dose activity change, negative = inhibition, actives largely listed as inhibitors | 0.56% of 110,000 active; note: potency is the fitted concentration of half-maximal effect; nearly all actives have a fitted effect of over 60% in size
Target sequence (O15296 whole entry, looked up): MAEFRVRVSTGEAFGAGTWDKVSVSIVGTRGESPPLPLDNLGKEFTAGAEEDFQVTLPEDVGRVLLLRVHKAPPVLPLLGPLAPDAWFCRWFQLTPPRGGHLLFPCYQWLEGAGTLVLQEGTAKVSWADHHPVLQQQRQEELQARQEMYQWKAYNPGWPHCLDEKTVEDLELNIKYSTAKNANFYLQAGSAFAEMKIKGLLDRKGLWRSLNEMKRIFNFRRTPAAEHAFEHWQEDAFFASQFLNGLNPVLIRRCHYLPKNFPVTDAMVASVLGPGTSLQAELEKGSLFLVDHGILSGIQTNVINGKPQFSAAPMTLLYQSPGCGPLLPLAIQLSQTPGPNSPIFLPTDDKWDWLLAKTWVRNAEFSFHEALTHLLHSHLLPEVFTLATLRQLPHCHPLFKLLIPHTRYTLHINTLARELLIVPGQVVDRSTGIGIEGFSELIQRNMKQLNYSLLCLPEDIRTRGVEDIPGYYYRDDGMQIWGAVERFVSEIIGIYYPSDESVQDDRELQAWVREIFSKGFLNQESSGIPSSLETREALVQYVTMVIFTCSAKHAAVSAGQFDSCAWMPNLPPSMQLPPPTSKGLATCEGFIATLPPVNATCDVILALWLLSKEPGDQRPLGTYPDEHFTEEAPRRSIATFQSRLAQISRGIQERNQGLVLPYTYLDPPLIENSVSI
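Purified human 15hLO-2 (50 nM) preincubated 15 min with compound, then 45 uM arachidonic acid for 90 min at RT in 25 mM Hepes pH 7.5, 0.01% Triton X-100. Hydroperoxide detected by Fe-xylenol orange; 573/405 nm absorbance ratio.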
Active calls of the source: *; ? = inconclusive; nt = no result given; [ ] = dose if it differs, or a comment. Unless noted, calls come from the whole dose curve; as a rule, active = well fitted curve in the direction sought with a large enough effect; inconclusive = small, poorly fitted or top-dose-only effect, or another doubt; inactive = no such curve, though single readings can be large; an effect the other way counts as inactive or inconclusive. Unless noted, % is set by controls: 0 for no effect and ±100 for the full control effect.

SMILES	12-hLO inh	PNC assembly inh	15-hLO-2 inh
Cc1ccccc1NC(=S)NCc1ccc2[nH]c3c(c2c1)CCCC3	14µM*	25	nt
O=C(O)CCn1c(=O)c2ccccc2c2ccccc2c1=O	-3%	17	-7%
CCOC(=O)CSc1nnc(CSc2nc3ccccc3s2)n1C	7%	-97*	-4%
COc1ccc(C(=O)N2CCN(C3CCN(Cc4ccccc4)CC3)CC2)cc1OC	-2%	5	-10%
O=C(NCCC1=CCCCC1)c1ccc2c(c1)N(Cc1ccccc1)C(=O)CS2	2%	-84*	5%
Cc1ccc2nc(SCC(=O)Nc3cc(C(F)(F)F)ccc3N3CCOCC3)[nH]c2c1	-9%	-104*	14%
Cc1ccc2cccnc2c1	1%	nt	4%
Cc1nn(C)cc1CNC(=O)/C=C/c1cnn(C)c1	1%	-109*	nt
Cc1ccccc1OC[C@H](O)CO	-2%[25.6 µM]	nt	1%[25.6 µM]
COC(=O)c1ccc(C(NC(=O)OCc2ccccc2)/C(F)=C/[C@@H](C)C(=O)NCc2ccc(-c3ccccc3)cc2)cc1 (some centres undefined)	-2%	-19	-15%
COc1cccc(Cn2c(=O)cnc3cnc(Oc4cccc(Cl)c4)nc32)c1	-8%	nt	-13%
O=C(CSc1nnc(SCc2cccc3ccccc23)s1)N/N=C/c1c[nH]c2ccccc12	-4%	9	nt
Cc1cccc(C)c1-n1c(C)cc(/C=N/NC(N)=S)c1C	?	21	20µM*
CC(=O)c1ccc(N2CCN(C(=S)Nc3ccccc3F)CC2)cc1	0%	3	nt
CC(C)CC1(C(=O)NCCc2c[nH]c3ccccc23)C=CCN1C(=O)c1ccccc1 (centres undefined)	-1%	39	-4%
O=C(N/N=C\c1ccc2c(c1)CCC2)c1ccccc1O	0%[11.4 µM]	nt	-5%[11.4 µM]
COCC(=O)N1CCC2(CC1)CN(c1ccc(-c3ccccc3)cc1)C2	-4%	nt	?
CSCCC(NC(=O)c1ccccc1)C(=O)NC1CCCC1 (centres undefined)	-5%	-84*	-2%
Cc1ccc(S(=O)(=O)N2CCC(=O)N(C(COCc3ccccc3)C(C)C)CC2)cc1 (centres undefined)	0%	22	nt
CC(=O)N1CC=CC1(CC(C)C)C(=O)O (centres undefined)	-1%	nt	-4%
CC1CCc2c(nc3ncnn3c2N2CCN(c3ccccc3)CC2)C1 (centres undefined)	-2%	-5	2%
O=c1cnc2cnc(N3CCNCC3)nc2n1Cc1ccc(F)cc1	nt	nt	0%
COc1ccc(C2C3=C(CCCC3=O)Nc3nc(C(F)(F)F)nn32)c(OC)c1OC (centres undefined)	-6%	-88*	-1%
CC1CCCC(NC(=S)NC(=O)c2cncc(Br)c2)C1C (centres undefined)	5%	0	nt
COc1cc(/C=C(\NC(=O)c2ccccc2)C(=O)Nc2cccc(O)c2)c([N+](=O)[O-])cc1OC	-14%	13	-7%
SMILES	12-hLO inh	PNC assembly inh	15-hLO-2 inh
C=CCn1c(CSc2nc3ccccc3s2)nnc1SCC(=O)OCC	4%	36	1%
Cc1ccc(-n2ncc3c(=O)n(CC(=O)NCc4ccco4)cnc32)cc1	2%	-100*	nt
N#Cc1cccc(NC(=O)N2CCC3(CC2)CCN(C(=O)c2cccc(F)c2)CC3)c1	-1%	nt	-4%
Cc1ccc(S(=O)(=O)N2CCC(=O)N(CCOCc3cccc(C(F)(F)F)c3)CC2)cc1	-3%	-81*	nt
O=C(c1ccccc1)N(Cc1cccnc1)C1(C(=O)Nc2ccccc2)CCCCC1	1%	-110*	nt
O=C(Nc1sc2c(c1C(=O)NC1CCCCC1)CCC2)c1ccco1	-3%	19	-3%
COc1ccc(CCNC(=O)c2ccc(Cl)c(S(=O)(=O)N(C)c3ccccc3)c2)cc1	0%	-89*	nt
CCCCCCCCCCCCCCCCCCOCC(O)CO (centres undefined)	3%	nt	2%
Cc1cc(C(=O)N/N=C/c2cccnc2)cs1	-4%	-114*	nt
COC(=O)[C@@H]1C[C@@H]2CC[C@@H](O)C[C@@H]2N1Cc1ccc(N2CCOCC2)cc1	-4%	nt	-2%
COc1ccc(S(=O)(=O)N[C@@H](Cc2ccccc2)C(=O)N2CC[C@@]3(O)CCCC[C@H]3C2)cc1	-5%	-88*	-3%
CCOc1cc(C)c(Cl)cc1S(=O)(=O)n1cnc2ccccc21	-3%	-107*	8%
N#Cc1cc2c(nc1SCC(N)=O)CCCCC2	6%	23	12%
O=c1c[n+](CCCC[n+]2cc(=O)o[nH]2)[nH]o1	-4%[11.4 µM]	nt	-3%[11.4 µM]
CC(=O)c1cccc(N=c2scc(-c3ccc(S(=O)(=O)N4CCOCC4)cc3)n2CCO)c1	-11%	60	nt
CC(=O)N=C(N)Sc1nc2ccccc2[nH]1	3%	-100*	nt
CC(CCC(=O)O)(c1cc(Br)c(O)c(Br)c1)c1cc(Br)c(O)c(Br)c1	-2%[11.4 µM]	nt	-17%[11.4 µM]
CCOc1ccc(N2C(=O)C(Cl)=C(Nc3ccccc3O)C2=O)cc1	-28%	-17	?
S=C(Nc1ccccc1)Nc1nc2ccccc2n1CCOc1ccccc1	20µM*	-10	?
O=C1CC(Nc2ccc(N3CCOCC3)cc2)C(=O)N1c1ccccc1F (centres undefined)	?	35	nt
CS(=O)(=O)c1ccc(N2CCOCC2)c(S(C)(=O)=O)c1	5%	-107*	-3%
COC(=O)[C@@H]1C[C@@]2(O)[C@@H](O)[C@@H](O)[C@@H](O)C[C@H]2N1CC1CC1	-4%	nt	-3%
O=C(/C=C/c1ccccc1)c1ccc(NC2=NCCCS2)cc1	-2%	?	nt
Cc1cccc(-n2c(N)cc(=O)nc2SCC(=O)Nc2nnc(CC(C)C)s2)c1	1%	-4	-18%
Cc1nc(SCC(=O)O)c2oc3ccccc3c2n1	2%	-15	-2%
SMILES	12-hLO inh	PNC assembly inh	15-hLO-2 inh
COC(=O)c1ccc(C(NC(=O)OCc2ccccc2)/C(C)=C/[C@@H](C)C(=O)Nc2ccc(OC)cc2)cc1 (some centres undefined)	-3%	nt	10%
COc1cc(-c2nc3c(c(C)nn3-c3ccccc3)c3cc(OC)c(OC)cc23)ccc1O	-5%	-109*	-20%
O=Cc1cn(-c2ccccc2)nc1-c1ccc2c(c1)OCCO2	-5%	?	nt
NC(=O)c1ccccc1N/C=C/C(=O)c1cccs1	1%	-94*	nt
CCOC(=O)c1ccc2nc(C)cc(Nc3cccc(C(=O)O)c3)c2c1	-3%	20	nt
C=C(CC1([C@@H](NP(=O)(c2ccccc2)c2ccccc2)[C@H]2C[C@@H]2CCCC)CC1)c1cccc(OC)c1	-7%	nt	15%
COC(=O)CCC(=O)Nc1ccc(NC(=O)CCC(=O)OC)cc1	6%	-7	0%
CC(=O)NCCNc1ncnc2ccc(-c3cccc(NS(C)(=O)=O)c3)cc12	nt	nt	-5%
O=c1n(Cc2ccccc2Cl)c2sc3c(c2c2ncnn12)CCCC3	-3%	-5	-5%
c1ccc(-c2noc(-c3ccco3)n2)nc1	2%	?	-3%
O=C(Nc1ccccc1)c1ccccc1NS(=O)(=O)c1ccc(Cl)s1	-7%	119	nt
O=C(O)c1ccccc1C(=O)c1ccc(Oc2ccccc2)cc1	7%	-85*	nt
Cc1ccc(-c2csc(NC(=O)C3CCN(S(=O)(=O)c4cccs4)CC3)n2)cc1	-1%	1	nt
Cc1cccc(CN2CCN(CC(=O)NCCCN3CCN(c4ccc(F)cc4)CC3)C2=O)c1	3%	?	20%
